# About 17,000 (4.4%) of roughly 390,000 compounds were called active. About 8% were inconclusive and are not listed. This excerpt belongs to a sample that is enriched for actives. Unmarked numbers belong to inactive results. The call rests on the fitted dose curve; in most records, active means well fitted inhibition curve with a large enough effect; inconclusive means small, poorly fitted or top-dose-only effect; inactive means no such curve, though single readings can be large or run the other way.
# Target: Lysine-specific demethylase 4A (Homo sapiens) (UniProt O75164)
# Experiment: qHTS Assay for Inhibitors of JMJD2A-Tudor Domain; further: nearly all actives have a fitted effect of over 50% in size
# Conditions: AlphaScreen JMJD2A-Tudor / H3K4me3 peptide binding; series mostly up to 114 µM; activity change, negative = inhibition: at the top concentration
# Description: JMJD2A is a jumonji-domain-containing lysine demethylase that uses Fe(II) together with 2-OG to effect oxidative demethylation of histones. Methylation is one of many […] modification that affect epigenetic transcription. […] It is proposed that the functions of JmjD2A binding to the histones, is to maintain marks after they are installed and to spread the modifications by […], establishing a self-propagating cycle for rapid methylation over a large area of chromatin. […] Thus, small molecule targeting of the JMJD2A-tudor domain interaction with its target methylhistone mark is expected to enable sophisticated experiments probing the fine regulatory pathways leading to selective demethylation of a given methyllysine locus based on the methylation state of adjacent histone marks. A quantitative high throughput AlphaScreen has been developed to identify small molecule inhibitors based on a protocol published by NCGC and SGC [4].
# Although AlphaScreen has significant advantages with its utility in a variety of epigenetic target assays, the primary screening data provided in this deposition should be used with caution due to the prevalence of screening artifacts. The top compound concentration tested was high (>100uM) in this assay, which increases number of actives and potential artifacts. An AlphaScreen counterscreen is highly recommended to be run against any putative actives to eliminate non-specific artifacts. Alternatively, one can use other AlphaScreen assays in PubChem to filter out promiscuous hits.
# [1] Lee, J. et al. Distinct binding modes specify the recognition of methylated histone H3K4 and H4K20 by JMJD2A-tudor. Nat Struct Mol Biol. 15(1); 109-11. 2008. PMID: 18084306
# [2] Yasgar, et al. Compound Management for Quantitative High-Throughput Screening. JALA. 2008 Apr;13(2):79-89. PMID: 18496600
# [3] Inglese, et al. Quantitative high-throughput screening: a titration-based approach that efficiently identifies biological activities in large chemical libraries. Proc Natl Acad Sci. 1;103(31):11473-8. 2006. PMID: 16864780
# [4] Quinn et al. A homogeneous method for investigation of methyl-dependent protein-protein interactions in epigenetics. Nucleic Acids Res., 38(2):e11. 2010. PMID: […]
# [5] Baell,Holloway. New substructure filters for removal of pan assay interference compounds (PAINS) from screening libraries and for their exclusion in bioassays. J Med Chem. 53(7):2719-40. 2010. PMID: 20131845
# NIH Molecular Libraries Probe Production Network [MLPCN]
# NIH Chemical Genomics Center [NCGC]
# Structural Genomics Consortium (SGC)
# To each well of a 1,536w plate, 2ul of JMJD2A-Tudor (final 100nM) and 1ul biotinylated histone peptide methylated at Lys4 [b-H3(1-18)K4me3] (final 50nM) were added in 1x PBS buffer, pH 7.4, containing 0.01% Tween-20, using a nanoliter dispenser. Formation of a protein-peptide complex proceeded at room temperature for 30 min. A Kalypsys pin-tool transferred 23nl of library compound solution in DMSO to each well. Following a 30 min incubation of the protein-peptide complex with compounds at room temperature, a mixture of 40 µg/mL each streptavidin-coated donor and nickel chelate acceptor AlphaScreen beads (final 10 µg/mL) was added in a 1ul dispense for a final volume of 4ul, followed by a brief centrifugation (1000 rpm, 1 min). Plates were incubated protected from the light for 20 min at room temperature. Microplates were then read on an EnVision multilabel plate reader using the 1,536 plate HTS AlphaScreen aperture (excitation time 80 ms, measurement time 240 ms).
# On the % scale 0 is the no-effect control and ±100 the full control effect; potency means the concentration at half of the fitted maximal effect.
# Sequence of Lysine-specific demethylase 4A (Homo sapiens) (O75164 whole entry, looked up, the tested form may be a part): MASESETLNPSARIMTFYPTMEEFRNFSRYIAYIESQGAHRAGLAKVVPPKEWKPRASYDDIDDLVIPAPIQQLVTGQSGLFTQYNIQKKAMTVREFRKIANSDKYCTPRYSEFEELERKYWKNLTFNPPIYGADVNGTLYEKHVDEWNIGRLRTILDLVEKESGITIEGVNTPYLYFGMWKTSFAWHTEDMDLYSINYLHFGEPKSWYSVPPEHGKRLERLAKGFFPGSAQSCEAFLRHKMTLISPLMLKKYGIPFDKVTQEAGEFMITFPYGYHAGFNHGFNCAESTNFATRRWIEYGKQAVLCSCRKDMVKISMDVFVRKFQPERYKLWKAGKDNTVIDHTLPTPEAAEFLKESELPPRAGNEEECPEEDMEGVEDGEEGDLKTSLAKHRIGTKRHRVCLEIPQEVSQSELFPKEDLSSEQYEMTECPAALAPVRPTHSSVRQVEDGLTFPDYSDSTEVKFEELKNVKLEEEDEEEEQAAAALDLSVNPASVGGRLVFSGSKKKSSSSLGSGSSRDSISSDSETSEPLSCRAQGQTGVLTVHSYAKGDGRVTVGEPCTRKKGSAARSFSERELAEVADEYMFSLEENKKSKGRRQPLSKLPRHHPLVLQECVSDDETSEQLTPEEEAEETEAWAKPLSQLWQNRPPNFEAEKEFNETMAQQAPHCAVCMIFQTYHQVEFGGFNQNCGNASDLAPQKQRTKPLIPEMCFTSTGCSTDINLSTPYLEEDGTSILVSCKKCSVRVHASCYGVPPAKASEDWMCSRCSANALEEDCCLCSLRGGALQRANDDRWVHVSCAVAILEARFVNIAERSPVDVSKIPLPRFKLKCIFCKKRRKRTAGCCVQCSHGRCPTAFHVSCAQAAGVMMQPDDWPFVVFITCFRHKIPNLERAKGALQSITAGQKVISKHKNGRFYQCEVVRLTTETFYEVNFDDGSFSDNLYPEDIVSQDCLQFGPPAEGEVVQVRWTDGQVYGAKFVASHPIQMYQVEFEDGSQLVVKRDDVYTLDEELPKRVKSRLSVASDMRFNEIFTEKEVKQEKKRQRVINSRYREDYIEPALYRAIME
Compound,"activity change, negative = inhibition [%]",Potency
Cc1ccc(OCCn2c(CNc3ccccc3C)nc3ccccc32)cc1,-10.9,–
COc1ccc(-c2cc(C(=O)Nc3sc4c(c3C(N)=O)CCCC4)no2)cc1,-10.6,–
Cc1cccc(C)c1NC(=S)N1CCCCCC1,7.38,–
Cc1ccccc1C(=O)Nc1ccc(N2CCCCCC2)cc1,–,14.1 µM (active)
COc1cc(Nc2nc(-c3ccc(OC)c(OC)c3)nc3ccccc23)cc(OC)c1,-30.4,–
Cc1ccc2nc(COc3ccccc3NC(=O)Nc3ccc(F)c(Cl)c3)cc(=O)n2c1,-14.3,–
O=C(C1=C(O)C(=O)N(c2ncccn2)C1c1cccs1)c1ccco1 (centres undefined),–,20 µM (active)
Cc1ccc2c(c1)C1CN(C)CCC1N2C(=S)Nc1ccc(OC(F)F)cc1 (centres undefined),-26.8,–
COc1ccc(Nc2ncc(F)c(N3CCOCC3)n2)cc1,-20.2,–
COc1ccccc1/C=C/C=N/NC(=O)CN1CCN(Cc2ccccc2)CC1,-5.42,–
O=[N+]([O-])c1ccccc1/C=C/CN1CCC(O)CC1,–,8.91 µM (active)
O=C(CCC1CCCN(C(=O)c2ccc(F)c(F)c2)C1)N1CCN(c2ccccn2)CC1 (centres undefined),-7.35,–
CCc1cccc(-n2nnc(-c3nsc(NC(=O)c4ccc(C)cc4)n3)c2C)c1,-18.2,–
O=C(Nc1ccc(S(=O)(=O)Nc2ccccn2)cc1)c1ccccc1,4.86,–
Cc1ncc(CO)c(/C=N/NC(=O)c2cccc(S(=O)(=O)N3CCCC3)c2)c1O,–,22.4 µM (active)
CCOc1cc(/C=N/NC(=O)c2cccc(S(=O)(=O)N3CCOCC3)c2)ccc1OCC(=O)N(C)C,-1.7,–
CCOC(=O)c1ccc2[nH]c(C)c(CN3CCN(C)CC3)c(=O)c2c1,-18.3,–
CCOC(=O)c1cc2c(=O)n3ccccc3nc2n(CC2CCCO2)c1=NC(=O)c1ccccc1F (centres undefined),3.41,–
Cc1cccc(N2CCN(C(=O)c3ccc4c(c3)CCN4S(=O)(=O)c3ccccc3)CC2)c1C,-19.8,–
O=C(c1ccc(S(=O)(=O)N2CCCC2)cc1)N1CCN(c2ccccc2F)CC1,0,–
Cc1ccccc1CSc1nc2c([nH]c3ccccc32)c(=O)n1C,-7.74,–
CCOC(=O)C1CCN(C(c2ccc(F)cc2)c2sc3nc(-c4ccco4)nn3c2O)CC1 (centres undefined),0,–
CCc1cccc(C)c1NC(=O)COC(=O)CNC(=O)c1cccs1,-15.8,–
COc1ccc(NC(=O)COCc2cc(-c3ccco3)on2)cc1,0.321,–
Cn1c(=O)c2c(n3c4ccccc4nc13)NC(=O)CC2c1cccc(Cl)c1 (centres undefined),-14.3,–

Compound,"activity change, negative = inhibition [%]",Potency
COc1cc(NC(=O)Cn2c(=O)n(Cc3ccco3)c(=O)c3oc4ccccc4c32)cc(OC)c1,-12.1,–
CCOC(=O)N1CCN(C(=O)C2CCN(S(=O)(=O)c3cc(Cl)ccc3OCC)CC2)CC1,-10.4,–
CN(Cc1ccccc1)S(=O)(=O)c1ccc(F)c(C(=O)Nc2cccc(Cl)c2Cl)c1,-7.03,–
CC(C)(C)c1ccc(C(=O)CSc2ncn[nH]2)cc1,–,20 µM (active)
CCC(C)(C)NC(=O)C(c1ccc(OC)cc1)N(C(=O)CCC(=O)Nc1cc(C)on1)c1ccc(OC)cc1OC (centres undefined),-17.6,–
COc1ccc(C(=O)CSc2n[nH]c(N)n2)cc1,–,56.2 µM (active)
CN(C)c1ccc(CSc2ccccc2)cc1,–,20 µM (active)
COc1ccccc1-c1nnc(-c2ccc(F)cc2)o1,-3.47,–
CCOC(=O)c1ccc(CSc2nnc3cc(C)c4ccccc4n23)cc1,-17.2,–
Cc1ccccc1CN1C[C@@H]2C[C@@H](c3cn(C)nc3-c3ccccc3)N3CCC[C@@]23C1=O,–,63.1 µM (active)
Cc1c(C(=O)NCc2ccccc2Br)oc2ccc3c(c12)C(=O)CC(C)(C)O3,-20.7,–
CN(C)CCCn1c(-c2ccc(Cl)cc2)csc1=Nc1ccccc1,–,39.8 µM (active)
O=C(NCCc1ccccc1)C(=O)NCC(c1ccco1)S(=O)(=O)c1ccccc1 (centres undefined),-9.42,–
Cc1ccc(N2CCN(C(=O)c3cccs3)CC2)c(C)c1,-3.42,–
Cc1cc(-c2n[nH]c(=S)n2/N=C/C(Br)=C/c2ccccc2)n[nH]1,–,56.2 µM (active)
Cc1cccc(NC(=O)CSc2ncc(-c3ccccc3)[nH]2)c1C,-23.9,–
Cc1nc2ccccn2c(=O)c1NC(=O)c1c(F)cccc1F,-10.1,–
Cc1ccc(N=Nc2c(C)[nH]n(-c3ccccc3)c2=O)cc1,–,6.31 µM (active)
Fc1ccc(CN2CCc3nc(Nc4ccccc4)ncc3C2)cc1F,-25.8,–
CCOC(=O)c1c(S(=O)(=O)N2CCCC(C(=O)NCc3cccc(C)c3)C2)c(C)n(C)c1C (centres undefined),-17.7,–
CC(C)(c1ccccc1)c1ccc(OCCN2CCCC2)cc1,–,20 µM (active)
COc1cc(Br)cc2cc(S(=O)(=O)c3ccccc3)c(=O)oc12,-8.42,–
CCc1cc2c(cc3c(=O)n(CC(=O)N4CCN(c5cc(Cl)ccc5C)CC4)ncn32)s1,4.73,–
CCOc1ccccc1CNCc1c(C(=O)O)c(C)n(Cc2ccc(C)cc2)c1C,-13.4,–
